# From the supplement of paper PMC8728848
# Many of the other results were omitted from the sample, so the strongest signals are more common in it than they were.
# How the values were obtained:
# Assay in all cases: glycan array binding signal (z-score within array); higher = stronger binding
# Conditions in all cases: glycan notation: IUPAC condensed, linker removed
# [1] = molecular target: GlcNAc(a1-4)Gal(b1-3)GlcNAc
# Outline: (§1)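 From the Consortium for Functional Glycomics database, 3228 arrays were curated, keeping only those whose protein sequence was available. Binding is given as a within-array Z-score averaged across arrays sharing a protein sequence and across linkers. Negative Z-scores can be read as non-binding.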
# [2] = molecular target: GlcNAc(b1-2)Man(a1-3)[GlcNAc(b1-4)][GlcNAc(b1-2)Man(a1-6)]Man(b1-4)GlcNAc(b1-4)[Fuc(a1-6)]GlcNAc
# Outline: as §1
# [3] = molecular target: GlcNAc(b1-3)Gal(b1-4)GlcNAc
# Outline: as §1
# [4] = molecular target: GlcNAc(b1-3)Gal(b1-4)GlcNAc(b1-6)[GlcNAc(b1-3)Gal(b1-3)]GalNAc
# Outline: as §1
# [5] = molecular target: GlcNAc(b1-3)[GlcNAc(b1-6)]GalNAc
# Outline: as §1
# [6] = molecular target: GlcNAc(b1-6)GalNAc
# Outline: as §1
# [7] = molecular target: Kdn(a2-3)Gal(b1-4)[Fuc(a1-3)]GlcNAc
# Outline: as §1
# [8] = molecular target: Neu5Ac(a2-3)Gal(b1-4)GlcNAc(b1-3)Gal(b1-4)GlcNAc(b1-3)Gal(b1-4)GlcNAc(b1-2)Man(a1-3)[Neu5Ac(a2-3)Gal(b1-4)GlcNAc(b1-3)Gal(b1-4)GlcNAc(b1-3)Gal(b1-4)GlcNAc(b1-2)Man(a1-6)]GalNAc
# Outline: as §1
# [9] = molecular target: Neu5Ac(a2-3)Gal(b1-4)GlcNAc(b1-3)Gal(b1-4)GlcNAc(b1-3)GalNAc
# Outline: as §1
# [10] = molecular target: Neu5Ac(a2-3)Gal(b1-4)[Fuc(a1-3)]GlcNAc(b1-2)Man
# Outline: as §1
# [11] = molecular target: Neu5Ac(a2-6)Gal(b1-4)GlcNAc(b1-2)Man(a1-3)[GlcNAc(b1-2)Man(a1-6)]Man(b1-4)GlcNAc(b1-4)GlcNAc
# Outline: as §1
# [12] = molecular target: Neu5Ac(a2-6)Gal(b1-4)GlcNAc(b1-2)Man(a1-3)[GlcNAc(b1-4)][Neu5Ac(a2-6)Gal(b1-4)GlcNAc(b1-2)Man(a1-6)]Man(b1-4)GlcNAc(b1-4)GlcNAc
# Outline: as §1
# [13] = molecular target: Neu5Ac(a2-6)Gal(b1-4)GlcNAc(b1-2)Man(a1-3)[Neu5Ac(a2-3)Gal(b1-4)GlcNAc(b1-2)Man(a1-6)]Man(b1-4)GlcNAc(b1-4)GlcNAc
# Outline: as §1
# [14] = molecular target: Neu5Ac9Ac(a2-3)Gal(b1-4)GlcNAc
# Outline: as §1
# [15] = molecular target: Neu5Gc(a2-3)Gal(b1-4)[Fuc(a1-4)]GlcNAc
# Outline: as §1
# [16] = molecular target: Fuc(a1-2)Gal(b1-4)GlcNAc(b1-2)Man
# Outline: as §1
# [17] = molecular target: Fuc(a1-2)Gal(b1-4)GlcNAc(b1-2)Man(a1-3)[Fuc(a1-2)Gal(b1-4)GlcNAc(b1-2)Man(a1-6)]Man(b1-4)GlcNAc(b1-4)GlcNAc
# Outline: as §1
# [18] = molecular target: Fuc(a1-2)[Gal(a1-3)]Gal(b1-4)GlcNAc(b1-3)GalNAc
# Outline: as §1
# [19] = molecular target: Fuc(a1-2)[Gal(a1-3)]Gal(b1-4)GlcNAc(b1-6)GalNAc
# Outline: as §1
# [20] = molecular target: Fuc(a1-2)[GalNAc(a1-3)]Gal(b1-4)GlcNAc(b1-2)Man(a1-3)[Fuc(a1-2)[GalNAc(a1-3)]Gal(b1-4)GlcNAc(b1-2)Man(a1-6)]Man(b1-4)GlcNAc(b1-4)GlcNAc
# Outline: as §1
# [21] = molecular target: Fuc(a1-3)[Gal(b1-4)]GlcNAc(b1-6)[Gal(b1-3)GlcNAc(b1-3)]Gal(b1-4)Glc
# Outline: as §1
# [22] = molecular target: Fuc(a1-3)[Gal(b1-4)]GlcNAc6S
# Outline: as §1
# [23] = molecular target: Gal(a1-3)Gal(b1-3)GlcNAc(b1-6)GalNAc
# Outline: as §1
# [24] = molecular target: Gal(a1-3)[Gal(a1-4)]Gal(b1-4)GlcNAc
# Outline: as §1
# [25] = molecular target: Gal(b1-3)GalNAc
# Outline: as §1
# [26] = molecular target: Gal(b1-3)GlcNAc(b1-2)[Gal(b1-3)GlcNAc(b1-6)]Man(a1-6)[Gal(b1-3)GlcNAc(b1-2)Man(a1-3)]Man(b1-4)GlcNAc(b1-4)GlcNAc
# Outline: as §1
# [27] = molecular target: Gal(b1-3)GlcNAc(b1-3)Gal(b1-4)Glc
# Outline: as §1
# [28] = molecular target: Gal(b1-4)GlcNAc(b1-2)Man(a1-3)Man(b1-4)GlcNAc(b1-4)GlcNAc
# Outline: as §1
# [29] = molecular target: Gal(b1-4)GlcNAc(b1-2)Man(a1-3)[GlcNAc(b1-4)][Gal(b1-4)GlcNAc(b1-2)Man(a1-6)]Man(b1-4)GlcNAc(b1-4)GlcNAc
# Outline: as §1
# [30] = molecular target: Gal(b1-4)GlcNAc(b1-3)Gal(b1-4)GlcNAc(b1-3)Gal(b1-4)GlcNAc(b1-3)Gal(b1-4)GlcNAc(b1-2)Man(a1-3)[Gal(b1-4)GlcNAc(b1-3)Gal(b1-4)GlcNAc(b1-3)Gal(b1-4)GlcNAc(b1-3)Gal(b1-4)GlcNAc(b1-2)Man(a1-6)]Man(b1-4)GlcNAc(b1-4)GlcNAc
# Outline: as §1
# [31] = molecular target: Gal(b1-4)GlcNAc(b1-3)Gal(b1-4)GlcNAc(b1-3)[Gal(b1-4)GlcNAc(b1-3)Gal(b1-4)GlcNAc(b1-6)]GalNAc
# Outline: as §1
# [32] = molecular target: Gal3S(b1-4)[Fuc(a1-3)]Glc6S
# Outline: as §1
# [33] = molecular target: GalNAc(b1-3)Gal(a1-6)Gal(b1-4)Glc
# Outline: as §1
# [34] = molecular target: GalNAc3S(b1-4)GlcNAc
# Outline: as §1
# [35] = molecular target: GlcA(b1-3)GlcNAc
# Outline: as §1
# [36] = molecular target: GlcNAc(a1-3)Gal(b1-4)GlcNAc
# Outline: as §1
# [37] = molecular target: GlcNAc(a1-4)Gal(b1-4)GlcNAc(b1-3)Gal(b1-4)[Fuc(a1-3)]GlcNAc(b1-3)Gal(b1-4)[Fuc(a1-3)]GlcNAc
# Outline: as §1
# [38] = molecular target: GlcNAc(b1-2)[GlcNAc(b1-4)]Man(a1-3)[GlcNAc(b1-4)][GlcNAc(b1-2)[GlcNAc(b1-6)]Man(a1-6)]Man(b1-4)GlcNAc(b1-4)[Fuc(a1-6)]GlcNAc
# Outline: as §1
# [39] = molecular target: GlcNAc(b1-3)Fuc
# Outline: as §1
# [40] = molecular target: GlcNAc(b1-3)Gal(b1-3)GalNAc
# Outline: as §1
# [41] = molecular target: GlcNAc(b1-3)Gal(b1-4)GlcNAc(b1-3)Gal(b1-4)GlcNAc(b1-3)GalNAc
# Outline: as §1
# [42] = molecular target: GlcNAc(b1-4)GlcNAc
# Outline: as §1
# [43] = molecular target: GlcNAc6S(b1-3)Gal(b1-4)GlcNAc
# Outline: as §1
# [44] = molecular target: Man(b1-4)GlcNAc
# Outline: as §1
# [45] = molecular target: Neu5Ac(a2-3)Gal(b1-3)GalNAc(b1-4)[Neu5Ac(a2-8)Neu5Ac(a2-3)]Gal(b1-4)Glc
# Outline: as §1
# [46] = molecular target: Neu5Ac(a2-3)Gal(b1-3)[Neu5Ac(a2-6)]GlcNAc(b1-3)[Fuc(a1-3)[Gal(b1-4)]GlcNAc(b1-6)]Gal(b1-4)Glc
# Outline: as §1
# [47] = molecular target: Neu5Ac(a2-3)Gal(b1-3)]Neu5Ac(a2-3)Gal(b1-4)]GlcNAc
# Outline: as §1
# [48] = molecular target: Neu5Ac(a2-3)Gal(b1-4)[Fuc(a1-3)]GlcNAc(b1-3)Gal
# Outline: as §1
# [49] = molecular target: Neu5Ac(a2-6)Gal(b1-4)GlcNAc(b1-2)Man(a1-6)[Gal(b1-4)GlcNAc(b1-2)Man(a1-3)]Man(b1-4)GlcNAc(b1-4)GlcNAc
# Outline: as §1
# [50] = molecular target: Neu5Ac(a2-6)Gal(b1-4)GlcNAc(b1-2)Man(a1-6)[Man(a1-3)]Man(b1-4)GlcNAc(b1-4)GlcNAc
# Outline: as §1
# [51] = molecular target: Neu5Ac(a2-6)Gal(b1-4)GlcNAc(b1-3)Gal(b1-4)GlcNAc(b1-3)Gal(b1-4)GlcNAc(b1-2)Man(a1-3)[Neu5Ac(a2-6)Gal(b1-4)GlcNAc(b1-3)Gal(b1-4)GlcNAc(b1-3)Gal(b1-4)GlcNAc(b1-2)Man(a1-6)]GalNAc
# Outline: as §1
# [52] = molecular target: Neu5Ac(a2-8)Neu5Ac(a2-3)Gal(b1-4)Glc
# Outline: as §1
# [53] = molecular target: Neu5Ac(a2-8)Neu5Ac(a2-3)Gal(b1-4)GlcNAc
# Outline: as §1
# [54] = molecular target: Neu5Ac(a2-8)Neu5Ac(a2-8)Neu5Ac(a2-8)Neu5Ac(a2-3)[GalNAc(b1-4)]Gal(b1-4)Glc
# Outline: as §1
binder,measurement,setting,value
"MGL1 (Mus musculus), P49300 (protein) MIYENLQNSRIEEKTQEPGKAPSQSFLWRILSWTHLLLFSLGLSLLLLVVVSVIGSQNSQLRRDLGTLRATLDNTTSKIKAEFQSLDSRADSFEKGISSLKVDVEDHRQELQAGRDLSQKVTSLESTVEKREQALKTDLSDLTDHVQQLRKDLKALTCQLANLKNNGSEVACCPLHWTEHEGSCYWFSESEKSWPEADKYCRLENSHLVVVNSLEEQNFLQNRLANVVSWIGLTDQNGPWRWVDGTDFEKGFKNWAPLQPDNWFGHGLGGGEDCAHITTGGPWNDDVCQRTFRWICEMKLAKES",glycan array binding signal (z-score),[1],0.26
same,glycan array binding signal (z-score),[2],0.417
same,glycan array binding signal (z-score),[3],0.138
same,glycan array binding signal (z-score),[4],-0.907
same,glycan array binding signal (z-score),[5],-0.368
same,glycan array binding signal (z-score),[6],0.042
same,glycan array binding signal (z-score),[7],0.025
same,glycan array binding signal (z-score),[8],3.39
same,glycan array binding signal (z-score),[9],-0.308
same,glycan array binding signal (z-score),[10],-0.66
same,glycan array binding signal (z-score),[11],-0.089
same,glycan array binding signal (z-score),[12],-0.48
same,glycan array binding signal (z-score),[13],-0.988
same,glycan array binding signal (z-score),[14],-0.495
same,glycan array binding signal (z-score),[15],-0.153
FGFR2-Fc (protein) MVNVTDAISSGDDEDDTDGAEDFVSENSNNKRAPYWTNTEKMEKRLHAVPAANTVKFRCPAGGNPMPTMRWLKNGKEFKQEHRIGGYKVRNQHWSLIMESVVPSDKGNYTCVVENEYGSINHTYHLDVVERSPHRPILQAGLPANASTVVGGDVEFVCKVYSDAQPHIQWIKHVEKNGSKYGPDGLPYLKVLKHSGINSSNAEVLALFNVTEADAGEYICKVSNYIGQANQSAWLTVLPKQQAPGREKEITASPDYLETRPLEQKLISEEDLAANDILDYKDDDDKV,glycan array binding signal (z-score),[16],0.252
same,glycan array binding signal (z-score),[17],-0.068
same,glycan array binding signal (z-score),[18],0.523
same,glycan array binding signal (z-score),[19],-0.635
same,glycan array binding signal (z-score),[20],0.034
same,glycan array binding signal (z-score),[21],-0.327
same,glycan array binding signal (z-score),[22],1.73
same,glycan array binding signal (z-score),[23],-0.722
same,glycan array binding signal (z-score),[24],0.989
same,glycan array binding signal (z-score),[25],0.236
same,glycan array binding signal (z-score),[26],0.991
same,glycan array binding signal (z-score),[27],-0.488
same,glycan array binding signal (z-score),[28],-0.054
same,glycan array binding signal (z-score),[29],-0.552
same,glycan array binding signal (z-score),[30],1.4
same,glycan array binding signal (z-score),[31],0.9
same,glycan array binding signal (z-score),[32],1.35
same,glycan array binding signal (z-score),[33],-0.126
same,glycan array binding signal (z-score),[34],-0.098
same,glycan array binding signal (z-score),[35],-0.356
same,glycan array binding signal (z-score),[36],22.2
same,glycan array binding signal (z-score),[37],1.49
same,glycan array binding signal (z-score),[38],0.045
same,glycan array binding signal (z-score),[39],0.448
same,glycan array binding signal (z-score),[40],-0.02
same,glycan array binding signal (z-score),[41],0.549
same,glycan array binding signal (z-score),[42],-0.264
same,glycan array binding signal (z-score),[43],0.175
same,glycan array binding signal (z-score),[44],0.038
same,glycan array binding signal (z-score),[45],-0.349
same,glycan array binding signal (z-score),[46],0.595
same,glycan array binding signal (z-score),[47],-0.115
same,glycan array binding signal (z-score),[48],1.09
same,glycan array binding signal (z-score),[49],0.258
same,glycan array binding signal (z-score),[50],-0.126
same,glycan array binding signal (z-score),[51],1.17
same,glycan array binding signal (z-score),[52],-0.492
same,glycan array binding signal (z-score),[53],-0.139
same,glycan array binding signal (z-score),[54],0.963
